The values below come from ChEMBL document CHEMBL3988442, “University of Dundee, Small-Polar-MMV Screening Library” (2021).

For some of these results: Potency and affinity values are given separately.

Holding throughout (set-up): scale not given: direction of the effect not stated beside the values
The target of test [1] is Protein translocase subunit SecA (Escherichia coli (strain K12)) (UniProt P10408). Kind of test: Assay to Identify E. coli SecA ATPase Inhibitors. Format: functional. The conditions noted are these: 30 µM.
Protein translocase subunit SecA (Escherichia coli (strain K12)), sequence (P10408 whole entry): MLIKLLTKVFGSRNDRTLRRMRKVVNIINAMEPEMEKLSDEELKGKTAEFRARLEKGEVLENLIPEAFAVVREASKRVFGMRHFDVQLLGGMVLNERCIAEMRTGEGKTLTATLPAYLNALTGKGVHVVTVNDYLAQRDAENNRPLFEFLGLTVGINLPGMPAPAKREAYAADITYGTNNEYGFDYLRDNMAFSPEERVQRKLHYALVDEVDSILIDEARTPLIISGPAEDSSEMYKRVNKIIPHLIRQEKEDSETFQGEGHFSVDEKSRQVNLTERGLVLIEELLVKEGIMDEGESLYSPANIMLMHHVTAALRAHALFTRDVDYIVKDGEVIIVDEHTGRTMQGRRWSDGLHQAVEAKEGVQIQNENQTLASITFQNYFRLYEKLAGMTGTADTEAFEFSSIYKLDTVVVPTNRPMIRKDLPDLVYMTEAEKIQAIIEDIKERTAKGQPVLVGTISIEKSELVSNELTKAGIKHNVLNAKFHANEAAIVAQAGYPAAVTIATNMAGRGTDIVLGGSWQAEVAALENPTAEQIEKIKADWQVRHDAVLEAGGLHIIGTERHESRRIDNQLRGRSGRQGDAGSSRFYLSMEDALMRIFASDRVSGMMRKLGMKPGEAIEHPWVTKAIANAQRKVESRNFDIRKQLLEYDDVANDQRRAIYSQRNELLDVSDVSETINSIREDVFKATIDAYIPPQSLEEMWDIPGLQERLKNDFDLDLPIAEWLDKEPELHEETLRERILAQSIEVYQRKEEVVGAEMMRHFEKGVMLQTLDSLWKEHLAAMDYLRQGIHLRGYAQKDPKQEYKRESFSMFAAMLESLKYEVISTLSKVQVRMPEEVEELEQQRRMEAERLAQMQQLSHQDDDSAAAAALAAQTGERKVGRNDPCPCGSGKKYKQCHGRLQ
Test [2] addresses T1, Ubiquitin-activating enzyme e1, putative (Leishmania donovani (strain BPK282A1)) (UniProt E9BSI1).
T1 sequence (whole entry): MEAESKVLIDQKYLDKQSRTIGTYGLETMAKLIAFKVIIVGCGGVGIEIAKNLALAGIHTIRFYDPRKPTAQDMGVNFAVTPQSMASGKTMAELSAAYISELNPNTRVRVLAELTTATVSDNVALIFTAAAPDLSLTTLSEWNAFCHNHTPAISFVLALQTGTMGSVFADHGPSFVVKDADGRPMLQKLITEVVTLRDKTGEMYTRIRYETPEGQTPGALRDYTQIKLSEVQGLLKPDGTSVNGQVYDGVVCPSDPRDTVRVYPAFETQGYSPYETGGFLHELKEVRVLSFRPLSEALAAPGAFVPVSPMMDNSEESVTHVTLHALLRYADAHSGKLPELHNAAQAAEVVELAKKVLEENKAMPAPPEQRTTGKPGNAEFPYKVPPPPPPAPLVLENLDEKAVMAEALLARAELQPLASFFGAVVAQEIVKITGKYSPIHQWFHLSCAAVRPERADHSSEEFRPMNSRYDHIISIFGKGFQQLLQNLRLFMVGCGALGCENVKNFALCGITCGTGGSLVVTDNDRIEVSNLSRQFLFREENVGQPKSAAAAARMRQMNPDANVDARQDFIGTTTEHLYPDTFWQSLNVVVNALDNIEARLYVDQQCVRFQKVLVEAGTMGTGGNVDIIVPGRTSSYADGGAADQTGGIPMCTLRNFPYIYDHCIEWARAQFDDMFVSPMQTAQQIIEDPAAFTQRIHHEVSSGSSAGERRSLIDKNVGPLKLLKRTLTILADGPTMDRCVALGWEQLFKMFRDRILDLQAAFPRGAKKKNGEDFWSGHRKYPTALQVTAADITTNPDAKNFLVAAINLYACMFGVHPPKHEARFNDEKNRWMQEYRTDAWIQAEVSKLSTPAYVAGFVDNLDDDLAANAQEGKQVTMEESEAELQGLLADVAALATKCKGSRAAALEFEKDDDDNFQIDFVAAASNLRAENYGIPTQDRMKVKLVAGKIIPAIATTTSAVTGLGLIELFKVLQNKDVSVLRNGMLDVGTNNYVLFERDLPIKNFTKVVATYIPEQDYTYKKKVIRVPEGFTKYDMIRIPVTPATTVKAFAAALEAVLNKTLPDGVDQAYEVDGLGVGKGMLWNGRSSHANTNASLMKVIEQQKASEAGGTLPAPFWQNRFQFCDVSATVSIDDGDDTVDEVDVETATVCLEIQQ
Nature of the test: Leishmania donovani Ubiquitin Activating Enzyme (LdE1). It is filed as functional. The conditions noted are these: 30 µM.

The target of test [3] is AMP-activated protein kinase, AMPK (Homo sapiens) (UniProt P54646+O43741+P54619+Q9UGJ0+Q9Y478+Q13131+Q9UGI9). Kind of test: AMP-dependent Kinase enzyme assay. An in vitro enzyme assay that detects ADP turnover that is directly proportional to AMPK activity. This uses naive AMPK that is activated during the assay with MK-8722. Format: functional. The settings on record: 30 µM.

Test [4] addresses Sialic acid-binding Ig-like lectin 9 (Homo sapiens) (UniProt Q9Y336). Kind of test: Hs-Siglec9 ALPHAscreen SOP 20170721. The settings on record: 10 µM. For orientation: In Alpha technology, singlet oxygen from a donor bead excites a nearby acceptor bead.
For another test, the system named is Trypanosoma cruzi. Nature of the test: Trypanosoma cruzi phosphomannomutase and mannose-1-phosphate guanylyltransferase assay. Format: functional. The conditions noted are these: 10 µM.
In test [5] the target is T2, Arginase-2, mitochondrial (Homo sapiens) (UniProt P78540).
T2 sequence (whole entry): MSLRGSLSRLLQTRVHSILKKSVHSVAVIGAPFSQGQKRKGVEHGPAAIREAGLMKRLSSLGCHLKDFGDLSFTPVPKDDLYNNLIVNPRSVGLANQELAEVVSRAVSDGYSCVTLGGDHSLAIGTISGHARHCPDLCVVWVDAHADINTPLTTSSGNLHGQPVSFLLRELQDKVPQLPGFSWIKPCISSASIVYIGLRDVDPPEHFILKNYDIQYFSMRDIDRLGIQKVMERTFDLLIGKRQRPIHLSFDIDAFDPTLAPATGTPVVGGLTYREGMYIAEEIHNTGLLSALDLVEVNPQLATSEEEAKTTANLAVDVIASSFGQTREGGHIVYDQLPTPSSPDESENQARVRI
Kind of test: in vitro enzyme assay to detect the production of urea directly proportional to the activity of Arginase II. Also: in the data most compounds retested in dose-response had high values. The settings on record: 33.3 µM. It is filed as functional.

Test [6] deals with T3, Proteasome subunit beta (Trypanosoma cruzi) (UniProt O96673).
T3 sequence (whole entry): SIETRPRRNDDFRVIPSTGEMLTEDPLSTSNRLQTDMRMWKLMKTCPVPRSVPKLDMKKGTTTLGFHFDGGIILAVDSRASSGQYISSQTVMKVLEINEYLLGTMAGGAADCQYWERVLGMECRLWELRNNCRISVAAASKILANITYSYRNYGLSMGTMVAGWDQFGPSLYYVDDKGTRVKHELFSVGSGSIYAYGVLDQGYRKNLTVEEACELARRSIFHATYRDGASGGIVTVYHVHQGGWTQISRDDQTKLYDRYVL
Kind of test: Trypanosoma cruzi proteasome chymotrypsin-like activity (TcProtChymo) assay. Also: in the data most compounds retested in dose-response had high values. Format: functional. The conditions noted are these: 9.37 µM.

Another test is filed under the species Homo sapiens. Nature of the test: To identify inhibition of the IFN signalling (Jak-Stat) pathway via expression of an eGFP reporter gene under the control of an IFN-stimulated response element (ISRE) containing MxA promoter. The settings on record: 30 µM. It is filed as functional. In general terms: Reporter assays use an easily measured gene product as a stand-in for the process of interest.

For test [7], the target named is T4, Tyrosyl-tRNA synthetase, putative (Trypanosoma cruzi (strain CL Brener)) (UniProt Q4DSP6).
T4 sequence (whole entry): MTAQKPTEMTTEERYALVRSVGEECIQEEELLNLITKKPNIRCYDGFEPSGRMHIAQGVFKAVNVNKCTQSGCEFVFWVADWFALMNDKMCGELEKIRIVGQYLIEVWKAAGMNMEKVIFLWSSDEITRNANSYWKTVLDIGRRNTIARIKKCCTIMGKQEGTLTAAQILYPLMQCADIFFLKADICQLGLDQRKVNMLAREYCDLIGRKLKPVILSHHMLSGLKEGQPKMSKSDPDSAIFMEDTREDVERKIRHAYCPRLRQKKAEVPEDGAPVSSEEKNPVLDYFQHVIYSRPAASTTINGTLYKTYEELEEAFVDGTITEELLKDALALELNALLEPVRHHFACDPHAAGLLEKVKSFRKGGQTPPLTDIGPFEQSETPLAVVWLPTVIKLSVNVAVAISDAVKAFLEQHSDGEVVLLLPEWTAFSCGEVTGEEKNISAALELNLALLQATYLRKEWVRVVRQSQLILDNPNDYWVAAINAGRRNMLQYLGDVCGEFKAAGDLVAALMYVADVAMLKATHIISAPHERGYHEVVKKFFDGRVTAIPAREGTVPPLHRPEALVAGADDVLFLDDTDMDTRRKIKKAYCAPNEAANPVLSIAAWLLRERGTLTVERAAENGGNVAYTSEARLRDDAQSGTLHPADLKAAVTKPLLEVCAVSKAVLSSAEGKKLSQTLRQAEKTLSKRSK
Nature of the test: Trypanosoma cruzi tyrosyl tRNA synthetase (TcYRS) _High Tyrosine SOP. Also: in the data most compounds retested in dose-response had high values. It is filed as functional. The settings on record: 30 µM.

The target of test [8] is T4, Tyrosyl-tRNA synthetase, putative (Trypanosoma cruzi (strain CL Brener)). Kind of test: Trypanosoma cruzi tyrosyl tRNA synthetase (TcYRS) SOP. It is filed as functional. The settings on record: 30 µM.
For test [9], the target named is Chromo domain-containing protein 1 (Saccharomyces cerevisiae (strain ATCC 204508 / S288c) (Baker's yeast)) (UniProt P32657). Nature of the test: ScCHD-1 Enzyme Inhibition Assay. Also: in the data most compounds retested in dose-response had high values. Format: functional. The settings on record: 30 µM.
Chromo domain-containing protein 1 (Saccharomyces cerevisiae (strain ATCC 204508 / S288c) (Baker's yeast)), sequence (P32657 whole entry, the tested form may be a part): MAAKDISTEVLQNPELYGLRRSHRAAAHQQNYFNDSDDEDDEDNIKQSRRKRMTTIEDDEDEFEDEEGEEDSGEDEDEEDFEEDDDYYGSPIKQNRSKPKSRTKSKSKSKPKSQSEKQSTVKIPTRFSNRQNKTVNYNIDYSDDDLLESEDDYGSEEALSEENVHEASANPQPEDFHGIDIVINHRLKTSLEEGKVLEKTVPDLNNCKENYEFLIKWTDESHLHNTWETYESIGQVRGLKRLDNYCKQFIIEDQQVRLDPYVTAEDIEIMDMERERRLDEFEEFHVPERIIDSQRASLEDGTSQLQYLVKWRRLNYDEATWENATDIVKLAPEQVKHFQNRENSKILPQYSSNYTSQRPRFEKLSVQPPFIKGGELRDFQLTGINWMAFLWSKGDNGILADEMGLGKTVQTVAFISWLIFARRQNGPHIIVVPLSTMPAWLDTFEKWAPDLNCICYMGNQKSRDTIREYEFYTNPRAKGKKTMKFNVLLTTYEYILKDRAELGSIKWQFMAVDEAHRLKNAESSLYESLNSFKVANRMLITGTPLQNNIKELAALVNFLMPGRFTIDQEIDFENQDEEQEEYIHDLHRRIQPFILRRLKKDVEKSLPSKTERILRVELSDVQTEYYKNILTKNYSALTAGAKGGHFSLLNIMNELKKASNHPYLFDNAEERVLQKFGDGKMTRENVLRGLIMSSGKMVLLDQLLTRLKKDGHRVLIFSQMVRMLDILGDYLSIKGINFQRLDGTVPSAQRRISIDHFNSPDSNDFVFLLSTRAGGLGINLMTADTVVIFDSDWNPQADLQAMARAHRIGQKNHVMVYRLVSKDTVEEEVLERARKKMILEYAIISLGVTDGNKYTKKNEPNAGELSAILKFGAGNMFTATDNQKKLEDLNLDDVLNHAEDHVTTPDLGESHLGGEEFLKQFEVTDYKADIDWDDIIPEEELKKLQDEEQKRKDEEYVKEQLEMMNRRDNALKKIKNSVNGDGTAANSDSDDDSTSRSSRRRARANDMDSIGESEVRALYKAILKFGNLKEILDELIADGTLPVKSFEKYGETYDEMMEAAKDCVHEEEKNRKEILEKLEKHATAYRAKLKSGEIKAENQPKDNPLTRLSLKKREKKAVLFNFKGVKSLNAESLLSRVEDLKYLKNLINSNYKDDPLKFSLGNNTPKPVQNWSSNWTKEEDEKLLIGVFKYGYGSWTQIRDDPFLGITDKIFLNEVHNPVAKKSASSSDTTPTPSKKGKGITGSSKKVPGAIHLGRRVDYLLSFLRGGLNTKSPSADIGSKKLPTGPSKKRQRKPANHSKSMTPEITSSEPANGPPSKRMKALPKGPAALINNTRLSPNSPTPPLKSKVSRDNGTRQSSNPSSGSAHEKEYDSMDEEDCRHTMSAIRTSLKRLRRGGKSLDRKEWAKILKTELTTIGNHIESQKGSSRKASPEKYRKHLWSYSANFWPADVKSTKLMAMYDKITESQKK

Sialic acid-binding Ig-like lectin 9 (Homo sapiens), sequence (Q9Y336 whole entry): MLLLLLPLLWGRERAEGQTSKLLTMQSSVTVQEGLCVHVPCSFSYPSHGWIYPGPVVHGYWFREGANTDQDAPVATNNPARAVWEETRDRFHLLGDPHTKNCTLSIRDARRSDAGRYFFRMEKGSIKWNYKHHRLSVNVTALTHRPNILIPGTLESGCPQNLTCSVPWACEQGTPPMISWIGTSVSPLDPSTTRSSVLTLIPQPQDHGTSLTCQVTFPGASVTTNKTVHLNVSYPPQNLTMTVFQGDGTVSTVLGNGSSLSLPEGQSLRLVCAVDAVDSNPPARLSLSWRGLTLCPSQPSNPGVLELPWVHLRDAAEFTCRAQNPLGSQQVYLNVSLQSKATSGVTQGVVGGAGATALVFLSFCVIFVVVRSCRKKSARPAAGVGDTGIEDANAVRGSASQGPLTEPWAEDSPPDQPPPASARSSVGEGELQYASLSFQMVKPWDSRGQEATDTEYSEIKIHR

On to `O=C(c1ccccn1)N1CCc2nc(-c3cnccn3)nc(O)c2C1`, for which the Percent Effect is 0.65% in test [1]; 12.2% in test [2]; 8.6% in test [3]; 0.354% in test [4]; -3.36% in the test on Trypanosoma cruzi; -0.232% in test [5]. For the same compound, the Percent Effect in test [6] was 11.7%; in the test listed under Homo sapiens it was 14.4%; in test [7] it was 4.3%; in test [8], 14.3%; in test [9] it was -12.2%.
For the compound `COC(=O)CCN1CCCC1c1ccccc1Cl` (stereo unspecified), the Percent Effect in [1] is -3.1%; in test [2], -2.67%; in [3], -1.16%; in [4] it was 1.78%; with Trypanosoma cruzi it was 2.04%; in test [5], -1.56%. For the same compound, the Percent Effect was 5.41% in test [6]; 1.88% in the test filed under Homo sapiens; 3.83% in [7]; 6.17% in test [8]; -0.731% in test [9].
Consider `Cc1cnn(CCNCC(=O)NCCOc2ccccc2)c1`, for which the Percent Effect was 0.828% in [1]; 21.1% in [2]; 4.84% in [3]; -1.9% in [4]; -5.88% in the test with Trypanosoma cruzi; 0.719% in [5]. For the same compound, the Percent Effect in test [6] is 6.85%; in the test listed under Homo sapiens, 25.5%; in test [7], 4.43%; in test [8] it was -6.17%; in [9] it was -8.28%.
Take `CN(C)C(=O)CN1C[C@@H]2CC[C@H](C1)N(Cc1cc(F)ccc1F)C2`: the Percent Effect in test [1] is -2.16%; in test [2], 5.48%; in test [3], 42.7%; in [4], 2.19%; in the test with Trypanosoma cruzi it was -9.13%; in test [5], -2.79%. Besides, the Percent Effect was 20.6% in test [6]; 15.6% in the test filed under Homo sapiens; 4.17% in test [7]; 6.17% in [8]; -5.68% in test [9].
As for `Cc1cccc(C(=O)NCc2ccnc(N(C)C)c2)n1`, the Percent Effect was 1.73% in test [1]; -5.2% in [2]; 2.32% in [3]; 6.58% in test [4]; -3.04% with Trypanosoma cruzi; 2.32% in test [5]. Also, the Percent Effect in [6] is 3.15%; in the test filed under Homo sapiens, 15.9%; in test [7], 0%; in test [8] it was -37.6%; in test [9], 8%.
For `COc1ccc(CNCc2ccnc(N3CCOCC3)c2)c(OC)c1`, the Percent Effect was -4.43% in test [1]; 8.11% in test [2]; -10.3% in test [3]; 1.04% in test [4]; -3.49% in the test with Trypanosoma cruzi; 3.21% in test [5]. The Percent Effect is 7.75% in test [6]; 28.2% in the test filed under Homo sapiens; 3.45% in test [7]; 6.17% in test [8]; -4.72% in test [9].
For the compound `O=C(NCC(F)(F)F)C1CSCN1S(=O)(=O)c1ccc(F)cc1` (stereo unspecified), the Percent Effect in [1] is -4.1%; in test [2] it was 16.5%; in test [3], 4.27%; in test [4], -0.453%; in the test on Trypanosoma cruzi it was 1.33%; in test [5], -4.95%. In addition, the Percent Effect in test [6] was 16.5%; in the test listed under Homo sapiens it was 7.19%; in test [7], 13.5%; in test [8], 30.4%; in test [9], -28%.
In the case of `Cn1cnnc1S(=O)(=O)C1CCN(S(=O)(=O)c2c(Cl)cccc2Cl)CC1`, the Percent Effect in [1] was -1.95%; in test [2], 0%; in [3] it was 5.5%; in test [4], -4.3%; with Trypanosoma cruzi, -1.76%; in test [5], -2.27%. Besides, the Percent Effect was 4.97% in test [6]; 6.49% in the test filed under Homo sapiens; 0% in test [7]; 0% in test [8]; 0.0853% in test [9].
In the case of `CC(C)c1ncc(CN2C[C@@H](CN3CCC(CO)CC3)[C@@H](CO)C2)cn1`, the Percent Effect in [1] is -3.44%; in test [2], 8%; in test [3], -6.42%; in [4], 4.65%; in the test with Trypanosoma cruzi, 3.02%; in test [5] it was 1.56%. Besides, the Percent Effect in test [6] is 19.7%; in the test listed under Homo sapiens it was 10.9%; in [7], 3.83%; in test [8] it was 11.1%; in test [9] it was -4.15%.
For the compound `CCOc1nnc(CN2CCOC(CNc3cccnn3)C2)s1` (stereo unspecified), the Percent Effect was -1.03% in [1]; 20.8% in test [2]; -24.7% in test [3]; -0.385% in test [4]; 2.43% with Trypanosoma cruzi; -3.92% in [5]. The Percent Effect in test [6] is 11.8%; in the test listed under Homo sapiens, 10.6%; in test [7], 16.5%; in [8], 7.32%; in [9] it was -11.3%.
Regarding `O=C(Cn1cnc(-c2ccccc2)cc1=O)Nc1ccncc1`, the Percent Effect is -2.42% in test [1]; 20.8% in [2]; -3.34% in test [3]; -1.53% in test [4]; 2.07% in the test with Trypanosoma cruzi; 1.94% in [5]. For the same compound, the Percent Effect was 16.9% in [6]; 26.1% in the test listed under Homo sapiens; 6.35% in [7]; 16.7% in test [8]; -9.23% in test [9].
